This note sets out measurements from PubChem BioAssay (NCI).

Some test systems named below: EKVX NSCLC; SN12C renal; UO-31 renal; TK-10 renal; ACHN renal; CAKI-1 renal; MOLT-4 leukemia; SR leukemia; OVCAR-8 ovarian; OVCAR-5 ovarian; OVCAR-4 ovarian; SK-OV-3 ovarian; IGROV1 ovarian; OVCAR-3 ovarian; HS 578T breast; NCI/ADR-RES ovarian; CCRF-CEM leukemia; RPMI-8226 leukemia; A498 renal.
Common to all, as to test: NCI-60 one-dose screen, 48 h (100 = growth as untreated, 0 = no growth, -100 = all killed)
Holding throughout (details): 10 µM

Compounds without any hit were thinned out: in the full panel of roughly 83,000, 20% have a hit.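 Single-dose data. Exposure time 48 hours. Values below 10 considered active.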 Unmarked numbers belong to inactive results. The source made the active and inactive calls.

Turning to `COc1cc(-c2ccc[nH]2)[nH]c1/C=C1\N=C(C)C(C(=O)NC(C)C)=C1C`, the growth in the assay with EKVX NSCLC was 35.4%; with SN12C renal, 38.3%; in the assay with UO-31 renal it was -35% (active); in the assay on TK-10 renal it was 17.7%; with ACHN renal it was 12.6%; in the assay on CAKI-1 renal it was 20%. Also, the growth with MOLT-4 leukemia was -14.2% (active); with SR leukemia, -15.5% (active); with OVCAR-8 ovarian, 14.7%; in the assay on OVCAR-5 ovarian, 43.2%; in the assay with OVCAR-4 ovarian it was 23.5%; in the assay with SK-OV-3 ovarian it was 50.7%. Further, the growth in the assay with IGROV1 ovarian is 34%; with OVCAR-3 ovarian it was 19.5%; in the assay with HS 578T breast, 39.1%; with NCI/ADR-RES ovarian, 17.6%.

Regarding `CN1CCN(C2=Nc3ccccc3Oc3ccc(Cl)cc32)CC1`, the growth in the assay on EKVX NSCLC was 107%; with SN12C renal, 100%; with TK-10 renal, 89.7%; in the assay on ACHN renal it was 93.6%; in the assay with CAKI-1 renal it was 81.5%; with CCRF-CEM leukemia, 99.6%. In addition, the growth was 80.3% with MOLT-4 leukemia; 76.9% in the assay on SR leukemia; 99.5% in the assay with RPMI-8226 leukemia; 107% with OVCAR-8 ovarian; 96.1% with OVCAR-5 ovarian; 84.3% in the assay with OVCAR-4 ovarian. Also, the growth was 117% with SK-OV-3 ovarian; 97.2% in the assay with IGROV1 ovarian; 104% in the assay on OVCAR-3 ovarian; 104% in the assay with HS 578T breast; 98% in the assay with NCI/ADR-RES ovarian.

Turning to `Cc1cc(C(C#N)c2ccc(Cl)cc2)c(Cl)cc1NC(=O)c1cc(I)cc(I)c1O` (stereo unspecified), the growth is 41.2% with EKVX NSCLC; 31% with SN12C renal; 79.8% in the assay on UO-31 renal; 65.3% with TK-10 renal; 79.8% with ACHN renal; 38.7% in the assay on CAKI-1 renal. The growth with A498 renal is -37% (active); in the assay on CCRF-CEM leukemia, 19.1%; with MOLT-4 leukemia, 15.3%; in the assay on SR leukemia it was 27.6%; with RPMI-8226 leukemia, 13.8%; with OVCAR-8 ovarian it was 53.4%. Besides, the growth with OVCAR-5 ovarian was 87.8%; in the assay on OVCAR-4 ovarian, 82.6%; with SK-OV-3 ovarian it was 85.2%; with IGROV1 ovarian, 51.7%; in the assay with OVCAR-3 ovarian, 32.6%; with HS 578T breast, 26%. In addition, the growth with NCI/ADR-RES ovarian was 21.1%.

Regarding `CC(C)(C)c1ccc(S(=O)(=O)N[C@H]2CC[C@H]3[C@@H]4CCc5cc(OS(=O)(=O)O)ccc5[C@H]4CC[C@]23C)cc1`, the growth with SN12C renal was 27.4%; in the assay with UO-31 renal, 17%; in the assay on ACHN renal it was 33.4%; in the assay with CAKI-1 renal it was 41.5%; in the assay with A498 renal, 28.1%; in the assay with MOLT-4 leukemia, 15.2%. The growth in the assay on SR leukemia is 20.7%; in the assay on RPMI-8226 leukemia, 34.1%; with OVCAR-8 ovarian, 52.1%; in the assay with OVCAR-5 ovarian, 87.3%; in the assay with OVCAR-4 ovarian, 53.4%; in the assay with SK-OV-3 ovarian it was 82.1%. The growth in the assay with IGROV1 ovarian was 41.4%; with OVCAR-3 ovarian, 34.1%; in the assay on HS 578T breast, 66.5%; in the assay with NCI/ADR-RES ovarian, 47.3%.

Turning to `Cc1ccccc1N1C(=O)c2cc(S(N)(=O)=O)c(Cl)cc2NC1C` (stereo unspecified), the growth with EKVX NSCLC was 111%; in the assay with SN12C renal, 108%; with UO-31 renal, 82.8%; with TK-10 renal, 104%; with ACHN renal, 108%; with CAKI-1 renal, 103%. Besides, the growth in the assay on A498 renal was 108%; in the assay with MOLT-4 leukemia, 84.9%; in the assay on SR leukemia, 87.1%; in the assay on RPMI-8226 leukemia it was 106%; in the assay with OVCAR-8 ovarian, 108%; with OVCAR-5 ovarian it was 108%. In addition, the growth in the assay with OVCAR-4 ovarian was 111%; with SK-OV-3 ovarian, 128%; in the assay with IGROV1 ovarian it was 111%; with OVCAR-3 ovarian, 109%; in the assay with HS 578T breast, 111%; in the assay with NCI/ADR-RES ovarian, 103%.

On to `C[C@]12CC[C@@H]3c4ccc(OS(=O)(=O)O)cc4CC[C@H]3[C@@H]1CC[C@@H]2NS(=O)(=O)c1ccc(-c2ccccc2)cc1`, for which the growth was 68.7% in the assay with SN12C renal; 40.8% in the assay on UO-31 renal; 93.3% in the assay with TK-10 renal; 47.7% with ACHN renal; 66.2% with CAKI-1 renal; 85.1% in the assay on A498 renal. Besides, the growth in the assay on MOLT-4 leukemia was 31.4%; in the assay with SR leukemia, 38.6%; with RPMI-8226 leukemia, 32.4%; in the assay with OVCAR-8 ovarian, 67.6%; in the assay on OVCAR-5 ovarian, 113%; in the assay on OVCAR-4 ovarian it was 66.9%. The growth in the assay with SK-OV-3 ovarian was 91.6%; with IGROV1 ovarian, 70.4%; with OVCAR-3 ovarian, 52.6%; in the assay on HS 578T breast, 89.3%; in the assay with NCI/ADR-RES ovarian, 58.5%.

Turning to `COc1ccc(CCN2CCC(Nc3nc4ccccc4n3Cc3ccc(F)cc3)CC2)cc1`, the growth in the assay on EKVX NSCLC was 45.1%; in the assay on SN12C renal it was 34.1%; in the assay with UO-31 renal it was -19.8% (active); in the assay on TK-10 renal, -6.61% (active); with ACHN renal it was 12.5%; in the assay with CAKI-1 renal it was -1.28% (active). In addition, the growth in the assay on A498 renal was -9.07% (active); in the assay on CCRF-CEM leukemia, -13.6% (active); with MOLT-4 leukemia it was -40.7% (active); in the assay with SR leukemia, -54.6% (active); with RPMI-8226 leukemia it was -20.2% (active); in the assay on OVCAR-8 ovarian, -40.4% (active). Further, the growth in the assay with OVCAR-5 ovarian is 34.5%; in the assay on OVCAR-4 ovarian, 22.4%; with SK-OV-3 ovarian, 44%; in the assay on OVCAR-3 ovarian, 28.3%; in the assay with HS 578T breast, -40.2% (active); in the assay with NCI/ADR-RES ovarian it was 37.7%.
